Only some compounds are listed: those with a hit (about 3.5% of all), similar ones and a draw of the others.
TEAD-YAP inh – TEAD-YAP interaction inhibition. inhibition, % at 9.12 µM. HEK-TIYL cells, TEAD-Gal4/YAP UAS-luciferase luminescence. AID 1259422. 640,000 compounds, 1.4% hits; in the data active = inhibition above about 32%;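 note: 0% = median of test compound wells and 100% = reference inhibitor wells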
FBW7 activator – activators of human E3 ligase FBW7; AID 1259310; 650,000 compounds, 0.13% hits; normalized activity (activation), % at 26.1 µM; AlphaScreen FBW7–phospho-cyclin E peptide binding, activator screen; in the data active = normalized activity above about 1.9%;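 note: purified mutant Fbw7 with reduced substrate affinity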
GPR151 activ – activates the human receptor GPR151; Q8TDV0; PathHunter beta-arrestin GPR151 cells, luminescence; 650,000 compounds, 1% hits; activation, % at 11.2 µM; in the data active = activation above about 4.9%;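 note: 0% = median of compound wells and 100% = cells with positive control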
MITF inh – inhibitors of human MITF. inhibition, % at 2.6 µM. 650,000 compounds, 0.91% hits. O75030. AID 1259374. AlphaScreen MITF homodimerization, bead proximity signal; in the data active = inhibition above about 50%;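 note: 0% = vehicle wells with protein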
Target sequence (O75030 whole entry, looked up): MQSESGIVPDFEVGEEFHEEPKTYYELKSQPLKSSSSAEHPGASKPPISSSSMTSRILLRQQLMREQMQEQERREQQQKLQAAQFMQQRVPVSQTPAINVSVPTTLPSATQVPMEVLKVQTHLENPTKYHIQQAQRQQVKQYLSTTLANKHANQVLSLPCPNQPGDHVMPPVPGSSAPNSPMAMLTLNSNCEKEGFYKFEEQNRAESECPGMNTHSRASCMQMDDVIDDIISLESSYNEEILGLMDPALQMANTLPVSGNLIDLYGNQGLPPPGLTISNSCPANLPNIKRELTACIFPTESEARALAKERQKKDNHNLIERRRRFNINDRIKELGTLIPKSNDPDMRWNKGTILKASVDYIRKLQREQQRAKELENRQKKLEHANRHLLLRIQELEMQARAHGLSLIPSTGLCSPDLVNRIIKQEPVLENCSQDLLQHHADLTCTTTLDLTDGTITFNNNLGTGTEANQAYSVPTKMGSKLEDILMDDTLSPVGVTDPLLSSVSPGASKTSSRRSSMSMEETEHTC
An asterisk follows results filed as active.

SMILES	TEAD-YAP inh	FBW7 activator	GPR151 activ	MITF inh
CCOC(=O)c1c(C)[nH]c(C)c1C(=O)COC(=O)c1ccc(O)cc1	-0.8	0.1	-0.6	8.0
Cc1ccc(S(=O)(=O)CCC(=O)Nc2sc3c(c2C(N)=O)CCCC3)cc1	10.3	-0.1	2.9	2.5
COc1ccc(Nc2nccc(-c3cncc(N4CCOCC4)c3)n2)cc1	61.1*	0.6	-0.2	3.1
COCCCNC(=O)c1cccn2c(=O)c3cc4ccccc4cc3nc12	35.7*	0.1	0.6	-4.9
Nc1ccc2oc(-c3ccccc3Cl)nc2c1	41.8*	0.0	-7.7	9.6
CCCNc1nc(Nc2ccc(-n3ccnc3)cc2)nc2c1ncn2-c1ccccc1	48.6*	0.3	1.6	3.4
CC(C)c1ccccc1OCC(=O)Nc1nccs1	4.1	-0.1	-0.7	-1.5
NC(C(=O)Nc1ccc(-c2ncnc3[nH]ccc23)cc1)c1ccc(Cl)cc1 (stereo not given)	57.5*	0.1	-0.1	16.9
COc1ccc(C(=O)N/C(=C/c2cc(Br)ccc2F)C(=O)N2CC3CC(C2)c2cccc(=O)n2C3)cc1OC (stereo not given)	-5.8	0.0	-0.2	2.1
CC1(Cc2ccc3c(c2)OCO3)C(=O)Nc2ccc(-c3cccnc3)cc21 (stereo not given)	42.1*	0.2	0.7	10.6
CC(=O)NC1=NN(C(C)=O)C(C)(c2ccccc2)S1 (stereo not given)	61.4*	-0.2	-0.6	-4.1
O=C(c1ccc(F)cc1Cl)N1CCC(Oc2nc3c(F)cccc3s2)CC1	12.3	1.4	-0.4	24.4
c1coc(Cn2nnnc2CN2CCN(C3CCCC3)CC2)c1	-2.1	0.1	0.9	-1.4
O=c1oc2ccccc2c(O)c1Cc1cc(Cl)c2cccnc2c1O	0.6	0.3	1.3	16.3
O=C(CSc1nc2ccc(NC(=O)c3ccccc3Cl)cc2s1)Nc1cccc([N+](=O)[O-])c1	32.2*	0.1	-0.3	9.9
O=C(/C=C/c1cccs1)Nc1ccc(Cl)c2ncsc12	87.0*	0.1	1.1	-9.8
O=S(=O)(c1cccc2nsnc12)N1CCN(C/C=C\c2ccccc2)CC1	2.2	-0.5	-0.4	0.8
COc1cccc(C(=O)NC(c2ccccc2OC)c2cc(Cl)c3cccnc3c2O)c1 (stereo not given)	41.0*	-0.4	-0.7	4.5
COc1ccc(-c2cnc3ccc(NCc4ccc5c(c4)OCO5)nn23)cc1	35.6*	0.0	-0.5	-8.8
O=C(CNC(=S)N(Cc1ccccc1)Cc1cccs1)NCc1ccccc1	2.7	0.8	-0.4	16.0
O=C(CN1CCN(CCOCCO)CC1)Nc1ccc(OC(F)(F)Cl)cc1	-8.0	0.0	2.5	-5.3
C/C(=N\NC(=O)c1ccc([N+](=O)[O-])cc1Cl)c1ccc(O)cc1O	19.6	-0.1	-1.1	5.1
CCc1cc2cc3c(cc2nc1SCC(=O)NC(C)(C)C)OCCO3	46.6*	0.1	-0.7	10.1
CN(CCO)CCNc1cc(N2CCOCC2)c2noc3c2c1C(=O)c1ccccc1-3	-25.7	-0.5	-2.1	39.1
O=C(Nc1ncc([N+](=O)[O-])s1)c1ccc(Br)cc1F	84.8*	0.1	-12.3	-4.8
SMILES	TEAD-YAP inh	FBW7 activator	GPR151 activ	MITF inh
O=C1c2ccccc2C(=O)c2c(O)c(O)cc(O)c21	-0.5	-0.3	-0.1	30.0
CN(C)c1cccc(Nc2ccnc3c(-c4cccc(O)c4)cnn23)c1	65.0*	0.1	0.5	0.9
CCOc1ccc(Nc2ccc3ccccc3n2)cc1	41.1*	-0.1	-4.4	-11.7
CC1=CC2=NC(=O)/C(=C\c3ccc(-c4ccccc4Cl)o3)C(=N)N2O1	2.7	0.1	0.6	7.7
CN1CCN(C(=O)c2ccc(-c3ccccc3)nc2NCc2cccnc2)CC1	1.9	1.4	0.9	7.0
COc1ccccc1C(NC(=O)c1cccnc1)c1cc(Cl)c2cccnc2c1O (stereo not given)	18.5	-0.3	1.2	4.0
Cc1cccn2cc(CSc3ccccc3N)nc12	-60.9	0.1	0.7	-2.0
CNC(=O)c1c(NC(=O)c2ccccc2F)sc2c1CCCC2	-5.0	0.1	-0.8	2.1
NS(=O)(=O)c1ccc(CCNC(=O)c2ccccc2Cl)cc1	2.4	-0.2	0.8	-5.8
O=C(NCc1cccnc1)c1cnc(N2CCN(c3ccccn3)CC2)c2ccccc12	38.7*	0.2	0.5	-7.6
O=C(COc1ccccc1)N/N=C\c1ccc(O)cc1	6.8	2.1*	-1.3	14.5
CC1=C(C(=O)Nc2ccc(C)cc2C)C(c2ccc(C)o2)n2ncnc2N1 (stereo not given)	-1.6	-0.1	-1.7	-4.8
COc1ccccc1CN(C(=O)c1ccco1)C(C(=O)NC1CCCC1)c1ccncc1 (stereo not given)	2.2	0.2	0.3	-1.6
Cc1ccc(-c2cccc3cnc(Nc4ccc(C(=O)N5CCOCC5)cc4)nc23)cn1	49.4*	0.1	-0.4	22.1
CC(C)C(NC(=O)CN(c1ccccc1Br)S(C)(=O)=O)C(C)C	-13.6	2.4*	-0.3	21.5
COc1cccc(/C=N/NC(=O)CSc2cc(C)nc3c(C)cccc23)c1O	32.4*	-0.5	1.1	8.3
COc1cccc2c(SCC(=O)Nc3ccc4c(c3)OCCO4)nccc12	50.9*	0.4	-1.1	9.3
Cc1cccnc1NC(=S)NC(=O)c1ccccc1Br	-42.8	0.5	0.4	10.0
COc1cc(CNc2nccn3c(-c4cccc(O)c4)cnc23)cc(OC)c1OC	0.0	2.1*	0.6	-1.1
O=C(CSc1ncccc1-c1nc2ccccc2[nH]1)N1CCCC1	-6.5	0.3	3.3	-2.6
Nc1nc2c3cc4c(nc3sc2c2ccccc12)CCC4	33.8*	0.3	-3.6	-14.5
CN=c1scc(C)n1/N=C/c1ccc(O)c(O)c1O	17.9	-0.5	-0.3	12.6
CCOc1ccc(NC(=O)c2ccc(F)c(S(=O)(=O)N3CCN(C4CCCCC4)CC3)c2)cc1	34.5*	0.0	1.6	0.2
COc1ccc(C(=O)c2oc3ccc(NC(C)=O)cc3c2C)cc1	-2.7	0.1	-1.0	16.6
COc1cc(S(=O)(=O)NCc2ccccn2)ccc1Cl	36.8*	0.4	2.3	2.4
SMILES	TEAD-YAP inh	FBW7 activator	GPR151 activ	MITF inh
O=C(N/N=C/c1cc(Br)c(O)c(Br)c1)c1cc(O)c(O)c(O)c1	0.8	-0.3	1.6	89.6*
CCOC(=O)C1CCN(c2c(NCc3ccc(F)cc3)c(=O)c2=O)CC1	64.3*	0.1	-1.7	12.2
C[C@H]1[C@@H](OC(=O)CCC(=O)O)O[C@@H]2OC3(C)CC[C@H]4[C@H](C)CC[C@@H]1[C@@]24OO3	82.3*	0.0	-0.2	-0.5
COc1ccc(OC)c(N/C=C/C(=O)c2ccccc2)c1	94.5*	0.0	-8.8	9.7
Nc1ncnc(N/N=C/c2cc([N+](=O)[O-])ccc2OC(F)F)c1[N+](=O)[O-]	-39.6	0.0	-0.9	4.1
CCCN(CCC)c1ncnc2c1cnn2-c1ccc(Cl)cc1	6.8	0.4	1.7	4.8
O=C(c1ncoc1-c1ccc2ccccc2c1)N1CCN(Cc2ccccn2)CC1	-12.0	-0.1	0.6	0.2
Oc1c(C(Nc2ccc(F)cc2)c2ccncc2)ccc2cccnc12 (stereo not given)	-3.1	-2.1	-1.3	61.0*
COC(=O)C1=C(NC(=S)Nc2ccc(Cl)cc2)N=NC1	-20.3	0.0	-1.0	-5.4
COc1ccc(NC(=O)c2sc3nc(N)c(C#N)cc3c2N)cc1	-30.0	18.4*	1.5	18.1
N#Cc1cc2c(=O)n3ccccc3nc2n(C2CCS(=O)(=O)C2)c1=O (stereo not given)	-2.1	-0.2	1.1	2.4

Compound activity as filed in PubChem.
